Measured values from article PMC4336329 (PLoS ONE, 2015).
The whole screen tested about 310,000 compounds, of which about 14,000 (4.5%) showed an effect of 50% or more. The effect is printed as a negative number. The full list was thinned out, with strong results kept by preference.

The compounds below were run against human ether-à-go-go-related gene (hERG) potassium channel (human, UniProt Q12809) (assay: primary screen, population patch clamp on CHO cells stably expressing hERG; higher = less effect of the substance).
human ether-à-go-go-related gene (hERG) potassium channel, sequence (Q12809 whole entry, looked up): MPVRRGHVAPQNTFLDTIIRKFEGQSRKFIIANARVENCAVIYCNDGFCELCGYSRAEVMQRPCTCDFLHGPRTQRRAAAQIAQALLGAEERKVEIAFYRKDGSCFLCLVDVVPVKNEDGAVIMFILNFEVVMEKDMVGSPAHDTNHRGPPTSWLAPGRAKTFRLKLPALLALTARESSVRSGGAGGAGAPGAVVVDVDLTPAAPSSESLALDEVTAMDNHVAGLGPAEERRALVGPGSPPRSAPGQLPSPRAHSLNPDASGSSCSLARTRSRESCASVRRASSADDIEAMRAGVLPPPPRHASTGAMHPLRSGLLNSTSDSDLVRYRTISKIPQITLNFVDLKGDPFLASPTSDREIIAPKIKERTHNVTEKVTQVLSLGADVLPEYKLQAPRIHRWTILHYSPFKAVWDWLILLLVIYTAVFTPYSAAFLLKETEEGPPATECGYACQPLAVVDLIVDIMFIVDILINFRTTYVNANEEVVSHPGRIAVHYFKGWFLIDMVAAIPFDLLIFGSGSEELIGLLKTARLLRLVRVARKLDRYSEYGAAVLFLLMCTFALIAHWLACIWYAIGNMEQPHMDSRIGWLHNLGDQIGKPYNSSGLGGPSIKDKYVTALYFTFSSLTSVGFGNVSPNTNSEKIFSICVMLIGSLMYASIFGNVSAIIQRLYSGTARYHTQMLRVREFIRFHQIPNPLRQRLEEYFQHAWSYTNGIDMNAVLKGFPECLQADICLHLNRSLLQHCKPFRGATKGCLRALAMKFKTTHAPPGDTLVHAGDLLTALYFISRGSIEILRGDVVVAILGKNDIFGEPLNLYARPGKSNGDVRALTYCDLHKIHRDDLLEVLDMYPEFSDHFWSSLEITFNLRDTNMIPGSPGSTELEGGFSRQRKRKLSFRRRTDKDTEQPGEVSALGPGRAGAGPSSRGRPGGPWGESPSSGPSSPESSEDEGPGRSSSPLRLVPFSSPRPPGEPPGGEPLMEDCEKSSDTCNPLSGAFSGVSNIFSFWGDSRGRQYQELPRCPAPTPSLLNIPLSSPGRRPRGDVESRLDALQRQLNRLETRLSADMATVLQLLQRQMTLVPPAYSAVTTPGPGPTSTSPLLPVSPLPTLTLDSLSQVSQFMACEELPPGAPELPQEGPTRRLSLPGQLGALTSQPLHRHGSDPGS
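Also: peak tail current of the secondary pulse compared with the same well before compound.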

Row | SMILES | hERG current change (%, negative = inhibition) at 10uM
1 | COc1cccc(C2CC(c3c(F)cccc3Cl)n3nc(N)nc3N2)c1 (stereo not drawn) | -2.6%
2 | Cc1cccc(N2CCN(S(=O)(=O)c3cc(-c4cc(C)no4)ccc3C)CC2C)c1 (stereo not drawn) | 18.9%
3 | COc1ccc(-n2c(-c3ccc(Br)cc3)c[n+]3c2SC(C)C3)cc1.[Br-] (stereo not drawn) | -72.6%
4 | O=[N+]([O-])c1cccc(CN2CCCCCC2)c1 | 5.75%
5 | Clc1ccc(OCCCNCc2ccccc2)c(Br)c1.O=C(O)C(=O)O | -64.4%
6 | CCC1CCCCN1Cc1nc(Cc2ccccc2Cl)no1 (stereo not drawn) | -10.4%
7 | Br.CCCn1c(=N)n(CC(=O)O)c2ccccc21 | -5.8%
8 | Cc1cc(C(=O)N/N=C/c2c(C)nn(-c3ccccc3)c2C)c(C)o1 | 3.8%
9 | Cl.OC(COc1ccc(Br)cc1)CN1CCOCC1 (stereo not drawn) | -0.178%
10 | CC(=O)c1cccc(Nc2cc(C)nc3ccc(C)cc23)c1.Cl | -65.2%
11 | Cc1ccc2c(c1)C(=C(C#N)C#N)C(=O)N2CCN1CCOCC1 | -38.6%
12 | C/C(=N\N1CCN(Cc2ccccc2Cl)CC1)c1ccc(F)cc1 | 2.05%
13 | CNC(=O)c1c(N)sc2c1CCCCC2 | -3.16%
14 | CCOC(=O)c1c(C)[nH]c(C(=O)N/N=C/c2cc([N+](=O)[O-])ccc2O)c1C | 33.7%
15 | Cc1ccc(NC(=O)CCNC(=O)c2ccc(Cl)cc2)cc1F | 9.19%
16 | OCCOCCn1c(C2CCCN2c2nc(-c3ccc(F)cc3)cs2)nc2cc(Cl)c(Cl)cc21 (stereo not drawn) | -28.7%
17 | Brc1ccc(CSc2nnc3ccccn23)cc1 | -18.7%
18 | Cc1ccc(S(=O)(=O)N2CCN(Cc3nc4sc5c(c4c(=O)[nH]3)CCCC5)CC2)cc1 | -21.3%
19 | COc1ccc(C(c2nnnn2Cc2cccs2)N2CCN(c3ccccc3F)CC2)cc1OC.Cl (stereo not drawn) | -39.6%
20 | COc1cccc(-c2nc(NCC3CCCO3)c3ccccc3n2)c1O (stereo not drawn) | -21.2%
21 | CCOc1ccc(OCCCCN2CCCC2)cc1.O=C(O)C(=O)O | -12.2%
22 | Cc1ccc(/C=C/C2=NN(Cc3ccccc3Cl)C(=O)CC2)cc1 | -4.44%
23 | CCOC(=O)c1cnc2c(ccc3ccccc32)c1NCCN(C)C | -7.47%
24 | O=C(N/N=C\c1ccc(Cl)s1)c1cccs1 | 23.2%
25 | CCn1c(=O)cc(OCC(=O)Nc2ccccc2C#N)c2ccccc21 | 6.06%

Row | SMILES | hERG current change (%, negative = inhibition) at 10uM
26 | CCOc1ccccc1CN1CCN(Cc2cccc3c2OCO3)CC1CCO (stereo not drawn) | -62.6%
27 | O=C(Cc1cccs1)NNC(=S)NC(=O)c1ccc(F)c(F)c1 | 12.2%
28 | CCOc1ccc(NC(=O)CSc2nnc(Cn3c(=O)sc4ccccc43)n2C)cc1 | -4.3%
29 | OC(CNCCNc1ncccc1C(F)(F)F)COc1ccc(F)cc1 (stereo not drawn) | -72%
30 | CC(C)CC(=O)Nc1ccccc1N1CCN(C(=O)c2ccccc2)CC1 | -17.7%
31 | COc1ccc(/C=C/C(=O)OCC(=O)Nc2cc(S(=O)(=O)N(C)C)ccc2Cl)cc1 | 28.4%
32 | COc1cc(C(=O)Nc2nc3ccc4nc(C)sc4c3s2)cc(OC)c1OC | -5.34%
33 | COC(=O)c1cc2occc2n1CC(=O)Nc1ccc(OC)c(OC)c1OC | 0.151%
34 | CCOC(=O)N1CCC(N2Cc3cccc(C(=O)NCc4ccc5c(c4)OCO5)c3C2=O)CC1 | -19.5%
35 | Cc1noc(C)c1C(=O)Nc1nc(-c2cccs2)cs1 | -56.9%
36 | COC(=O)c1c(-c2c(Cl)cccc2Cl)noc1C(=O)NNC(=O)N(C)C | 4.36%
37 | CCN1C(=O)/C(=C2/C=CC=CN2C)SC1=S | -35.2%
38 | CCOc1ccc(N(CC(=O)NCCc2ccc(OC)cc2)S(C)(=O)=O)cc1 | -0.0301%
39 | COCc1c(C(=O)NCC2COc3ccccc3O2)oc2ccccc12 (stereo not drawn) | -30.1%
40 | CC(C)CCN1CCN(Cc2ccsc2)CC1CCO (stereo not drawn) | -6.33%
41 | O=Cc1cccc(OC(=O)Nc2ccccc2)c1 | 6.95%
42 | N#Cc1ccc(N2CCCNCC2)nc1 | -88.5%
43 | O=C(c1ccc(F)cc1)N1CCN2C(=O)c3ccccc3C12c1ccccc1 (stereo not drawn) | -31.5%
44 | CCN(CC)c1ccc(S(=O)(=O)N2CCOCC2)cc1NC(=O)CSC(=S)N1CCCC1 | -32.2%
45 | Cc1ccc(S(=O)(=O)N(CC2CO2)c2cc(Cl)ccc2Cl)cc1 (stereo not drawn) | -6.93%
46 | Cc1ccc(/C(O)=C/C(=O)C(=O)NNC(=O)C(O)(c2ccccc2)c2ccccc2)cc1 | 14.5%
47 | Cc1nc(SCCc2ccccc2)[nH]c(=O)c1C | 19.6%
48 | CCOC(=O)C1(CCCc2ccccc2)CCN(C(=O)CCn2cnnn2)CC1 | -56.6%
49 | O=C(c1ccc(Cl)c(S(=O)(=O)N2CCCCCC2)c1)N1CCN(c2ccccn2)CC1 | -63.6%
50 | CCCc1ccc2oc(C(=O)N3CCCC3)c(C)c2c1 | -7.11%

Row | SMILES | hERG current change (%, negative = inhibition) at 10uM
51 | Cl.NC1=NC2(CCCCC2)N(c2cccc(Cl)c2)C(N)=N1 | 27.9%
52 | CN(CC(=O)Nc1ccccc1Cl)C(=O)COC(=O)c1ccc(Cl)nc1 | 4.99%
53 | CC(C)n1cc(CN2CCC(Oc3ccc(C(=O)N4CCCC4)cc3)CC2)cn1 | -9.96%
54 | CCOC(=O)CSc1nnc(CNC(=O)c2ccc(OC)cc2OC)n1-c1ccc(OC)cc1 | -50.1%
55 | CN1CCN(CC(=O)Nc2ccccc2Sc2ccccc2)CC1.O=C(O)C(=O)O | -65.3%
56 | Br.CCCCCCCCCn1ccc(=N)cc1 | -66%
57 | Cc1ccc(CC(=O)N2CCN(C(=O)c3ccco3)CC2)cc1 | -7.76%
58 | CCN1C(Nc2ccccc2)=NC[C@@H]1Cc1ccccc1 | -26%
59 | COc1ccc(S(=O)(=O)N2CCN(C(=S)Nc3ccc(S(N)(=O)=O)cc3)CC2)cc1 | 15.7%
60 | N=c1c2c(-c3ccccc3)c(-c3ccccc3)n(Cc3ccccc3)c2ncn1CCCn1ccnc1 | -71.2%
61 | Cc1cccc(-c2cc3nc(C)cc(C)n3n2)c1 | 2.6%
62 | O=C(O)CCC(=O)N1CCN(c2nc(-c3ccccc3)c3ccccc3n2)CC1 | 13.7%
63 | O=C(O)CC1S/C(=N\N=C2\C(=O)Nc3ccccc32)N(c2ccc(O)cc2)C1=O (stereo not drawn) | -53.7%
64 | O=C(COc1ccc([N+](=O)[O-])cc1)N(Cc1cccs1)C1CCS(=O)(=O)C1 (stereo not drawn) | -52.3%
65 | CC(C)COP(=O)(c1ccc(N(C)C)cc1)C(O)c1ccc(Br)cc1 (stereo not drawn) | 8.63%
66 | CC(C)Cn1c(SCC(=O)N(C)C2CCS(=O)(=O)C2)nc2cc(Cl)ccc2c1=O (stereo not drawn) | -31.5%
67 | CC(=O)c1ccc(N2CCN(C(=O)C3CCCN3S(=O)(=O)c3cccc4nsnc34)CC2)cc1 (stereo not drawn) | -1.72%
68 | O=C(N/N=C/c1ccc(O)cc1)c1cc(-c2ccccc2)nc2ccccc12 | 11.2%
69 | Cc1cnc2c(c1)C(=O)c1ccccc1-2 | 13.6%
70 | CC(=O)CC(C)(C)Nc1nc2cc([N+](=O)[O-])ccc2o1 | 0.0382%
71 | CC(C)Cc1nnc(NC(=O)CN2C(=O)NC3(CC(C)CC(C)(C)C3)C2=O)s1 (stereo not drawn) | -20.5%
72 | CCN(CC)CCNc1ncnc2c1sc1nc(N3CCOCC3)c3c(c12)CC(C)(C)SC3 | -71.1%
73 | Cc1cc(/C=C(\C#N)C(=O)NCCc2c[nH]c3ccccc23)c(C)n1C | 3.85%
74 | Cc1cccc2c1cnn2C(=O)CCC(=O)N1CCC(C)CC1 | -14.1%
75 | COC(=O)[C@@H]1C[C@@H]2CC[C@@H](O)C[C@@H]2N1Cc1ccc(N2CCN(C)CC2)cc1 | 9.87%

Row | SMILES | hERG current change (%, negative = inhibition) at 10uM
76 | Cc1oc(-c2ccccc2F)nc1CS(=O)CC(=O)NCc1ccccn1 (stereo not drawn) | -0.614%
77 | CCOC(=O)Cc1csc(NC(=O)Cc2ccccc2)n1 | 1.37%
78 | Cc1cc(C)c(C#N)c(SCC(=O)CC(=O)OC(C)C)n1 | 1.82%
79 | CSc1ccccc1C(=O)NC1CCCN(c2ccc(C(F)(F)F)cn2)C1 (stereo not drawn) | -4.58%
80 | COc1ccc(C2C3=C(CC(C)(C)CC3=O)OC(N)=C2[N+](=O)[O-])cc1 (stereo not drawn) | 8.74%
81 | CC(=O)c1ccc(NC(=O)Cn2cnc(S(=O)(=O)N3CCC(C)CC3)c2)cc1 | 21.4%
82 | COC(=O)c1cc(C(=O)N2CCN(c3cccc(Cl)c3)CC2)cc([N+](=O)[O-])c1 | -59%
83 | CC(CC(=O)N1CCN(S(=O)(=O)c2ccccc2)CC1)n1cncn1 (stereo not drawn) | 20.1%
84 | CC(C)C1N(C(=O)CN2CCCC2)CCN1S(=O)(=O)c1ccccc1 (stereo not drawn) | 11%
85 | O=C(NC1CCS(=O)(=O)C1)N1CCCCC1 (stereo not drawn) | 13.2%
86 | CC(C)Oc1ccc(C(=O)OCC(=O)N2CCCc3ccccc32)cc1 | 6.85%
87 | CCN(CC)S(=O)(=O)c1ccc2[nH]c(=O)cc(C(=O)Nc3ccccc3N3CCOCC3)c2c1 | -18.9%
88 | Cc1cccc2c(CC(=O)Nc3ccccc3)noc12 | -0.38%
89 | COc1ccccc1C(=O)NC(=S)Nc1ccc(N2CCOCC2)c(Cl)c1 | 13.1%
90 | CN(C)/C=N/c1sccc1C(N)=O | 6.62%
91 | CC(=O)N1CCC2(CC1)C/C(=N\NC(=S)Nc1ccccc1F)c1cc(O)ccc1O2 | -69%
92 | COc1ccc2[nH]c(=O)c(CN(CC3CCCO3)C(=S)Nc3cccc(C)c3)cc2c1 (stereo not drawn) | 16.3%
93 | COc1ccc(NS(=O)(=O)c2ccc(C(=O)N3CCN(Cc4ccccc4)CC3)cc2)cc1 | -17.1%
94 | Cc1cc(C)nc(N2CCC(C(=O)NNC(=O)Cc3ccccc3)CC2)n1 | 8.85%
95 | Cl.O=C(C1CCN(S(=O)(=O)c2cccs2)CC1)N1CCN(Cc2ccccc2)CC1 | 3.79%
96 | Cc1cccc(OCC(=O)N=Nc2c(O)[nH]c3ccc([N+](=O)[O-])cc23)c1 | -2.59%
97 | CCN(CC)CCCOC(=O)C(OC)(c1ccccc1)c1ccccc1.Cl | -27.9%
98 | Cc1ccccc1NS(=O)(=O)c1ccc(-c2ccc(=O)[nH]n2)o1 | -2.13%
99 | CCCn1c(N2CCN(C(=O)Nc3ccccc3)CC2)nc2ccccc21 | -35.9%
